Hit rate of the full screen: of about 5,500 compounds, about 2,000 (36%) were called active. About 18% were inconclusive and are not listed. Rule as the data show it: active = normalized growth mostly below about 0.91 (no sharp cut-off); inconclusive = no clear call, values can overlap the other calls; inactive = mostly above about 0.92. The list shows a part of the results.
Experiment: chemical genetic growth profiling, strain panel (AID 1159580);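 also: tested at 20 µM; growth read once vehicle control cultures reached saturation at 30 °C; 1 = growth at the plate median or of vehicle wells; lower values mean less growth of the strain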
Details: growth OD
[1] = S. cerevisiae deletion strains, locus YGR078C, strain PAC10, active compounds read low
[2] = S. cerevisiae deletion strains, locus YNL128W, strain TEP1, active compounds read low
[3] = S. cerevisiae deletion strains, locus YNL322C, strain KRE1, active compounds read low
[4] = S. cerevisiae deletion strains, locus YHR030C, strain SLT2, active compounds read low
[5] = S. cerevisiae deletion strains, locus YJL095W, strain BCK1, active compounds read low

Measured: normalized growth

C[N+]1(C)CCc2cc3c(cc2[C@H]1[C@@H]1OC(=O)c2c1ccc1c2OCO1)OCO3
inactive: S. cerevisiae deletion strains, locus YAL040C, strain CLN3, active compounds read low 0.982 | S. cerevisiae deletion strains, locus YDR150W, strain NUM1, active compounds read low 0.997 | S. cerevisiae deletion strains, locus YER002W, strain NOP16, active compounds read low 0.991 | [1] 1.01 | [2] 1 | S. cerevisiae deletion strains, locus YNL153C, strain GIM3, active compounds read low 0.998 | S. cerevisiae deletion strains, locus YNL175C, strain NOP13, active compounds read low 0.987 | S. cerevisiae deletion strains, locus YNL197C, strain WHI3, active compounds read low 1.05 | S. cerevisiae deletion strains, locus YNL224C, strain SQS1, active compounds read low 0.994 | [3] 1.01 | S. cerevisiae deletion strains, locus YOR083W, strain WHI5 (second series), active compounds read low 1 | S. cerevisiae deletion strains, locus YPL055C, strain LGE1, active compounds read low 1.01

CCCCCCCCCCCC(=O)OCC(COP(=O)(O)OCC(O)COP(=O)(O)OCC(COC(=O)CCCCCCCCCCC)OC(=O)CCCCCCCCCCC)OC(=O)CCCCCCCCCCC (centres undefined)
active: S. cerevisiae deletion strains, locus YDL035C, strain GPR1, active compounds read low 0.663 | S. cerevisiae deletion strains, locus YDL074C, strain BRE1, active compounds read low 0.72 | S. cerevisiae deletion strains, locus YDL101C, strain DUN1, active compounds read low 0.839 | S. cerevisiae deletion strains, locus YDR162C, strain NBP2, active compounds read low 0.55 | S. cerevisiae deletion strains, locus YEL061C, strain CIN8, active compounds read low 0.861 | S. cerevisiae deletion strains, locus YGL086W, strain mad1, active compounds read low 0.927 | S. cerevisiae deletion strains, locus YGL248W, strain PDE1, active compounds read low 0.876 | S. cerevisiae deletion strains, locus YGR229C, strain SMI1, active compounds read low 0.181 | S. cerevisiae deletion strains, locus YHR129C, strain ARP1, active compounds read low 0.902 | S. cerevisiae deletion strains, locus YIL066C, strain RNR3, active compounds read low 0.633 | S. cerevisiae deletion strains, locus YIL073C, strain SPO22, active compounds read low 0.524 | S. cerevisiae deletion strains, locus YJL187C, strain SWE1 (second series), active compounds read low 0.703 | S. cerevisiae deletion strains, locus YJR043C, strain POL32, active compounds read low 0.632 | S. cerevisiae deletion strains, locus YKL190W, strain CNB1, active compounds read low 0.682 | S. cerevisiae deletion strains, locus YLR039C, strain RIC1, active compounds read low 0.671 | S. cerevisiae deletion strains, locus YLR058C, strain SHM2, active compounds read low 0.811 | S. cerevisiae deletion strains, locus YLR342W, strain FKS1 (second series), active compounds read low 0.549 | S. cerevisiae deletion strains, locus YLR418C, strain cdc73, active compounds read low 0.765 | S. cerevisiae deletion strains, locus YML016C, strain PPZ1, active compounds read low 0.792 | S. cerevisiae deletion strains, locus YMR307W, strain GAS1, active compounds read low 0.475 | [2] 0.589 | [3] 0.715 | S. cerevisiae deletion strains, locus YOL006C, strain TOP1, active compounds read low 0.29 | S. cerevisiae deletion strains, locus YOR061W, strain CKA2, active compounds read low 0.803 | S. cerevisiae strains, strain wild type, active compounds read low 0.56
inactive: S. cerevisiae deletion strains, locus YBR021W, strain FUR4, active compounds read low 0.99 | S. cerevisiae deletion strains, locus YBR229C, strain ROT2, active compounds read low 0.967 | S. cerevisiae deletion strains, locus YCL029C, strain bik1, active compounds read low 1.01 | S. cerevisiae deletion strains, locus YDL185W, strain tfp1, active compounds read low 0.981 | S. cerevisiae deletion strains, locus YDL192W, strain arf1, active compounds read low 0.972 | S. cerevisiae deletion strains, locus YDR101C, strain arx1, active compounds read low 1.03 | S. cerevisiae deletion strains, locus YDR318W, strain mcm21, active compounds read low 1 | S. cerevisiae deletion strains, locus YDR388W, active compounds read low 1.01 | S. cerevisiae deletion strains, locus YDR502C, strain sam2, active compounds read low 0.978 | S. cerevisiae deletion strains, locus YER110C, active compounds read low 1.03 | S. cerevisiae deletion strains, locus YER155C, strain BEM2, active compounds read low 1.02 | S. cerevisiae deletion strains, locus YER167W, strain BCK2, active compounds read low 0.953 | S. cerevisiae deletion strains, locus YGL078C, strain dbp3, active compounds read low 1.02 | [1] 0.879 | S. cerevisiae deletion strains, locus YGR135W, strain pre9, active compounds read low 0.923 | S. cerevisiae deletion strains, locus YGR252W, strain gcn5, active compounds read low 0.887 | [4] 0.965 | S. cerevisiae deletion strains, locus YHR079C, strain IRE1 (second series), active compounds read low 1.04 | S. cerevisiae deletion strains, locus YHR094C, strain hxt1, active compounds read low 1.03 | S. cerevisiae deletion strains, locus YHR200W, strain rpn10, active compounds read low 0.995 | S. cerevisiae deletion strains, locus YIL125W, strain kgd1, active compounds read low 1.03 | S. cerevisiae deletion strains, locus YIR030C, strain dcg1, active compounds read low 1.03 | [5] 0.816 | S. cerevisiae deletion strains, locus YJL134W, strain LCB3, active compounds read low 0.975 | S. cerevisiae deletion strains, locus YJL168C, strain set2, active compounds read low 1 | S. cerevisiae deletion strains, locus YKL009W, strain mrt4, active compounds read low 1.09 | S. cerevisiae deletion strains, locus YKL068W, active compounds read low 1.03 | S. cerevisiae deletion strains, locus YKL085W, strain MDH1 (second series), active compounds read low 1.01 | S. cerevisiae deletion strains, locus YKL085W, strain MDH1, active compounds read low 1.01 | S. cerevisiae deletion strains, locus YKR001C, strain vps1, active compounds read low 0.986 | S. cerevisiae deletion strains, locus YLR102C, strain apc9, active compounds read low 1.02 | S. cerevisiae deletion strains, locus YLR262C, strain YPT6, active compounds read low 0.798 | S. cerevisiae deletion strains, locus YLR268W, strain sec22, active compounds read low 0.937 | S. cerevisiae deletion strains, locus YLR330W, strain CHS5, active compounds read low 0.964 | S. cerevisiae deletion strains, locus YLR371W, strain rom2, active compounds read low 0.971 | S. cerevisiae deletion strains, locus YML032C, strain rad52, active compounds read low 1.03 | S. cerevisiae deletion strains, locus YML124C, strain tub3, active compounds read low 1.02 | S. cerevisiae deletion strains, locus YMR078C, strain ctf18, active compounds read low 1.02 | S. cerevisiae deletion strains, locus YMR223W, strain ubp8, active compounds read low 0.962 | S. cerevisiae deletion strains, locus YMR263W, strain SAP30, active compounds read low 0.923 | S. cerevisiae deletion strains, locus YNL067W, strain RPL9B, active compounds read low 0.891 | S. cerevisiae deletion strains, locus YNL233W, strain BNI4, active compounds read low 0.91 | S. cerevisiae deletion strains, locus YNL250W, strain rad50, active compounds read low 1.02 | S. cerevisiae deletion strains, locus YNL271C, strain bni1, active compounds read low 1 | S. cerevisiae deletion strains, locus YNL298W, strain CLA4, active compounds read low 1.01 | S. cerevisiae deletion strains, locus YNL307C, strain MCK1, active compounds read low 1.02 | S. cerevisiae deletion strains, locus YNR052C, strain pop2, active compounds read low 0.975 | S. cerevisiae deletion strains, locus YOL012C, strain htz1 0.377 | S. cerevisiae deletion strains, locus YOL147C, strain pex11, active compounds read low 1.02 | S. cerevisiae deletion strains, locus YOR069W, strain VPS5, active compounds read low 0.951 | S. cerevisiae deletion strains, locus YOR136W, strain idh2, active compounds read low 1.01 | S. cerevisiae deletion strains, locus YOR144C, strain elg1, active compounds read low 1.01 | S. cerevisiae deletion strains, locus YOR184W, strain ser1, active compounds read low 0.926 | S. cerevisiae deletion strains, locus YOR316C, strain cot1, active compounds read low 1.02 | S. cerevisiae deletion strains, locus YPR119W, strain clb2, active compounds read low 1.03 | S. cerevisiae deletion strains, locus YPR141C, strain kar3, active compounds read low 1.02 | S. cerevisiae deletion strains, locus YPR163C, strain tif3, active compounds read low 1.02 | S. cerevisiae deletion strains, locus YPR167C, strain met16, active compounds read low 1.02 | S. cerevisiae deletion strains, strain wtn01, active compounds read low 0.947

CCCCCCCCCCCCCCCC(=O)OCC(O)CO (centres undefined)
inactive: [4] 1 | S. cerevisiae deletion strains, locus YHR079C, strain IRE1, active compounds read low 0.99 | [5] 0.967 | S. cerevisiae deletion strains, locus YJR066W, strain TOR1, active compounds read low 0.936 | S. cerevisiae deletion strains, locus YLR113W, strain HOG1, active compounds read low 1 | S. cerevisiae deletion strains, locus YNL183C, strain NPR1, active compounds read low 0.93 | S. cerevisiae deletion strains, locus YOR231W, strain MKK1, active compounds read low 1.01 | S. cerevisiae deletion strains, locus YPL256C, strain CLN2, active compounds read low 1.02
